Experiment [1] is described as follows: resazurin metabolic signal in HepG2 cells – cell-based, resazurin fluorescence, 24 h, PK04 Diversity Set, profiling panel (AID 1172). Further: test concentration not given here. Conditions: HepG2 viability, higher = more signal.
Experiment [2] can be described thus: budding yeast growth changes without added modifier – OD600, strain BY4716, 24 h, basal condition, primary screen (AID 1173). The settings on record: S. cerevisiae BY4716 growth, OD600, 24 h; higher = more signal, called active from +8 up or from −8 down.
Experiment [3] is described as follows: viability profiling in MM1S myeloma cells – cell-based, resazurin fluorescence, basal, 24 h, PK04 Diversity Set, profiling panel (AID 1174).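 Further: MM1S multiple myeloma cell line; test concentration not given here.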 The settings on record: higher = more signal, called active from +8 up or from −8 down. A general note: Resazurin is reduced to fluorescent resorufin, in cell work by metabolically active cells.
For experiment [4], the target named is Dihydroorotate dehydrogenase (quinone), mitochondrial (Plasmodium falciparum (isolate 3D7)) (UniProt Q08210). Put plainly: inhibition of P. falciparum DHODH – biochemical, C-terminal His tag, absorbance 600 nm, primary screen (AID 1175).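 Further: recombinant parasite enzyme with a five histidine tag at its C terminus; test concentration not given here.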 Conditions: PfDHODH enzyme, DCIP absorbance 600 nm; higher = more signal, called active from +8 up or from −8 down.
Chain of Dihydroorotate dehydrogenase (quinone), mitochondrial (Plasmodium falciparum (isolate 3D7)) (Q08210 whole entry, looked up): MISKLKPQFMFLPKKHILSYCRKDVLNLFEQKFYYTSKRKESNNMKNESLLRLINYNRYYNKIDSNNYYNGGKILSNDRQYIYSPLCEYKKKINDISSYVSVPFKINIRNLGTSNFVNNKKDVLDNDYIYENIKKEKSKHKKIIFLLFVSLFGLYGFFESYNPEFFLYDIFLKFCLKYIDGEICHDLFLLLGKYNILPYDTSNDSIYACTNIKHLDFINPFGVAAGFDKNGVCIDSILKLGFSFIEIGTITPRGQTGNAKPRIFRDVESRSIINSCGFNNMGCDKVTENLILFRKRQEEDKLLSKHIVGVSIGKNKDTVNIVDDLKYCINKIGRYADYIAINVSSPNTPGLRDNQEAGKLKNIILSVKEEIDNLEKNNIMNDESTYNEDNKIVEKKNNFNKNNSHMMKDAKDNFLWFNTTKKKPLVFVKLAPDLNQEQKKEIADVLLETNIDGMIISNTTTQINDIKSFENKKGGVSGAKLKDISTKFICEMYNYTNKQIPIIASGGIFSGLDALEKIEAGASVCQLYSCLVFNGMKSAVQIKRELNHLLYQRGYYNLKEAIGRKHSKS
Experiment [5] in a line: inhibition of PAO1 biofilm formation – strain PAO1, LB-PBS medium, absorbance 600 nm, primary screen (AID 1176). Further: test concentration not given here. The settings on record: P. aeruginosa PAO1 growth/biofilm, A600, 12 h; higher = more signal.
A short description of experiment [6]: growth modulation of vineyard yeast isolate – strain RM11-1a, OD600, basal, 24 h, primary screen (AID 1177).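 Further: cultures grown under basal conditions with no added stressor; test concentration not given here.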 Conditions: S. cerevisiae RM11-1a growth, OD600, 24 h; higher = more signal, called active from +8 up or from −8 down.
A short description of experiment [7]: growth of efflux-deficient E. coli DRC39 – strain DRC39, OD650, 24 h, E. coli filamentation inducers, primary screen (AID 1178).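 Further: growth measured as culture turbidity by optical density at 650 nm; test concentration not given here.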 The settings on record: E. coli DRC39 acrAB, higher = more signal, called active from +8 up or from −8 down.
Experiment [8] in a line: growth of efflux-deficient E. coli DRC39 – strain DRC39, OD650, 48 h, E. coli filamentation inducers, primary screen (AID 1179).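 Further: screen aims at cell division blockers that make cells filament.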 Conditions: E. coli DRC39 delta-acrAB growth, higher = more signal, called active from +8 up or from −8 down.
A short description of experiment [9]: viability profiling in RPMI8226 myeloma cells – cell-based, resazurin fluorescence, basal, 24 h, PK04 Diversity Set, profiling panel (AID 1180).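 Further: RPMI8826 multiple myeloma cell line at 5000 cells per well; test concentration not given here.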 The settings on record: higher = more signal.
Experiment [10] has as its target E3 ubiquitin-protein ligase XIAP (Homo sapiens) (UniProt P98170). In words: small molecules binding XIAP protein – biophysical, small-molecule microarray, fluorescence 635 nm, primary screen (AID 1181).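 Further: score merges 667 nm emission and signal to noise over triplicate slides.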 The settings on record: higher = more signal.

The source made the active and inactive calls. Unless noted, how the calls were made is not given here.

Chain of E3 ubiquitin-protein ligase XIAP (Homo sapiens) (P98170 whole entry, looked up): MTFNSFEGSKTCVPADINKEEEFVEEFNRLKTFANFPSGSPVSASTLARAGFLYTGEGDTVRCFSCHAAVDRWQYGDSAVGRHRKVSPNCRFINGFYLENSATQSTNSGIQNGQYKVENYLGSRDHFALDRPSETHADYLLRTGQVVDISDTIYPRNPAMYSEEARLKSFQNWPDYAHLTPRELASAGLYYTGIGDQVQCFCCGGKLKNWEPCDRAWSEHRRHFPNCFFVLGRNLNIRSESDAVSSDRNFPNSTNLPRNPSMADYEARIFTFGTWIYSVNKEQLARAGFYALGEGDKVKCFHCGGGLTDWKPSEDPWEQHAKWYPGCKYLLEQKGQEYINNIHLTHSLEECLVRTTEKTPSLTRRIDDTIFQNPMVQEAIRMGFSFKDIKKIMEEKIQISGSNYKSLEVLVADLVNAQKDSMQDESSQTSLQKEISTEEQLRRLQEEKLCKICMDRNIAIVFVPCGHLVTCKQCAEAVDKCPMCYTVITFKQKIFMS

Consider `C=CCC(OC(C)=O)[C@@H]1[C@@H](N(Cc2ccc(-c3cccc(C(F)(F)F)c3)o2)C(=O)c2cccc3ccccc23)c2cc(OCCCO)ccc2N1C(=O)c1ccc2ccccc2n1` (stereo not given in full), for which the z-score was -0.892 in experiment [1]; -0.606 (inactive) in experiment [2]; -0.864 (inactive) in experiment [3]; -0.51 (inactive) in experiment [5]; 0.356 (inactive) in [6]; 0.249 (inactive) in experiment [7]. The z-score in [8] is -0.195 (inactive); in experiment [9] it was -0.804. Moreover, the composite z-score is 0.995 (inactive) in experiment [4] and -0.227 in experiment [10].

For the compound `C=CCC(OC(C)=O)[C@@H]1[C@@H](N(Cc2cc3ccccc3o2)C(=O)Cc2ccc(OC)cc2)c2cc(OCCCO)ccc2N1C(=O)Cc1ccc(OC)cc1` (stereo not given in full), the z-score is -1.28 in experiment [1]; -1.01 (inactive) in [2]; -0.0297 (inactive) in experiment [3]; 0.198 (inactive) in [5]; -0.133 (inactive) in experiment [6]; -0.184 (inactive) in experiment [7]. The z-score is -0.578 (inactive) in experiment [8] and -0.561 in experiment [9]. Besides, the values for the composite z-score in [4] and in experiment [10] were 0.707 (inactive) and 0.0345, respectively.

As to `O=C1NC(=O)C2C1C=CC(C(O)c1ccc(F)cc1)N2Nc1ccccn1` (stereo not given), the z-score is -1.78 in experiment [1]; 0.272 (inactive) in [2]; -1.28 (inactive) in experiment [3]; 1.77 (inactive) in experiment [5]; 0.624 (inactive) in experiment [6]; -0.684 (inactive) in experiment [7]. Besides, the figures for the z-score in experiment [8] and in [9] were -0.69 (inactive) and -1.64, respectively. The composite z-score in experiment [4] is 0.791 (inactive); in experiment [10], 0.172.

Turning to `CC(C)(C)OC(=O)CC[C@]1(C(=O)N2CCOCC2)N=C(c2ccc(OCCCO)cc2)O[C@H]1c1ccccc1CN=[N+]=[N-]`, the z-score in experiment [1] is 0.125; in experiment [2], -0.0255 (inactive); in experiment [3] it was -0.362 (inactive); in experiment [5] it was 1.78 (inactive); in [6] it was -0.459 (inactive); in [7], 0.565 (inactive). Also, the z-score was 0.088 (inactive) in experiment [8] and 0.0933 in experiment [9]. Moreover, the composite z-score in experiment [4] was -0.0668 (inactive); in experiment [10], 0.0159.

Turning to `CC[C@H](C)C(=O)O[C@H]1CC[C@]2(C)C3=C(CCC2C1(C)C)[C@]1(C)CC[C@H]([C@H](C)CCCC(C)C)[C@@]1(C)CC3` (stereo not given in full), the z-score was 1.06 in experiment [1]; 0.31 (inactive) in [2]; 0.0978 (inactive) in experiment [3]; -0.283 (inactive) in experiment [5]; 0.295 (inactive) in experiment [6]; 2.06 (inactive) in [7]. For the same compound, the values for the z-score in experiment [8] and in experiment [9] were 1.47 (inactive) and 1.09, respectively. For the same compound, the composite z-score was 0.454 (inactive) in experiment [4] and -0.304 in experiment [10].

Consider `COc1ccc(CCNC(=O)[C@@H]2c3ccccc3C(=O)N(CC34CC5CC(CC(C5)C3)C4)[C@H]2c2ccc(CO)cc2)cc1`, for which the z-score is 0.556 in [1]; -0.547 (inactive) in experiment [2]; -1.05 (inactive) in experiment [3]; 0.565 (inactive) in experiment [5]; -0.134 (inactive) in experiment [6]; 0.517 (inactive) in experiment [7]. For the same compound, the z-score in experiment [8] is 0.119 (inactive); in [9] it was 0.618. Further, the composite z-score in experiment [4] is 0.12 (inactive); in experiment [10], 0.399.

Regarding `C[N+](C)(C)CCCC[C@@H]1NC(=O)[C@H]2C[C@@H](C(=O)NCCCCCNC(=O)CS)[C@@H](c3ccc(O)cc3)N2C1=O`, the z-score in [1] is -0.532; in [2], -0.905 (inactive); in [3], 0.469 (inactive); in experiment [5], 0.82 (inactive); in experiment [6] it was -2.28 (inactive); in experiment [7] it was 0.902 (inactive). In addition, the z-score in experiment [8] is 1.33 (inactive); in experiment [9], -0.178. In addition, the composite z-score in experiment [4] was -1.3 (inactive); in experiment [10], -0.216.

As to `COCC(=C=CC[C@@H](O)c1ccc(OCCO)cc1)C[C@@H](O)COCc1ccccc1`, the z-score in experiment [1] is 0.948; in experiment [2], -0.81 (inactive); in experiment [3], 0.891 (inactive); in experiment [5] it was 0.801 (inactive); in [6] it was -1.31 (inactive); in experiment [7], 0.789 (inactive). Also, the z-score was 0.859 (inactive) in experiment [8] and 0.804 in [9]. The composite z-score is -2.32 (inactive) in experiment [4] and 0.24 in experiment [10].

In the case of `COCCOC(=O)N1C(=O)[C@@]2(c3ccccc31)[C@H](c1ccc(OCCO)cc1)N1[C@H](c3ccccc3)[C@H](c3ccccc3)OC(=O)[C@H]1[C@@H]2C(=O)N1CCN(c2ncccn2)CC1`, the z-score in experiment [1] is 0.19; in experiment [2], 1.03 (inactive); in experiment [3], -0.268 (inactive); in experiment [5], 1.89 (inactive); in experiment [6] it was 2.29 (inactive); in experiment [7] it was -0.441 (inactive). The z-score in [8] is -0.849 (inactive); in [9] it was 0.603. Besides, the values for the composite z-score in [4] and in [10] were -0.0117 (inactive) and 0.0548, respectively.

As for `COC(=O)C1(CC(C)C)C=C2C(=C(C(C)C)C(=O)C2C)CN1` (stereo not given), the z-score was -0.947 in [1]; 1.46 (inactive) in experiment [2]; -1.56 (inactive) in experiment [3]; 0.399 (inactive) in experiment [5]; 0.271 (inactive) in [6]; -0.592 (inactive) in experiment [7]. For the same compound, the z-score in experiment [8] is -0.113 (inactive); in experiment [9], -1.97. Besides, the figures for the composite z-score in experiment [4] and in [10] were -1.18 (inactive) and 0.732, respectively.

On to `COC(=O)[C@@]1(Cc2ccc(F)cc2)[C@H]2c3cc(C(=O)N(C)C)n(CCn4cc([N+](=O)[O-])nc4C)c3C[C@H]2CN1C(=O)c1ccccc1`, for which the z-score in [1] is -1.02; in experiment [2], 1.94 (inactive); in experiment [3], -1.05 (inactive); in experiment [5], 0.122 (inactive); in experiment [6], 0.502 (inactive); in [7] it was -0.984 (inactive). For the same compound, the z-score in [8] is -0.566 (inactive); in experiment [9], -0.801. Further, the results for the composite z-score in experiment [4] and in [10] were -0.165 (inactive) and 0.267, respectively.

Consider `C=CCC(OC(C)=O)[C@@H]1[C@@H](N(Cc2cc3ccccc3o2)C(=O)Cc2ccc(OC)cc2)c2cc(OCCCO)ccc2N1C(=O)Cc1ccc2ccccc2c1` (stereo not given in full), for which the z-score in experiment [1] is -1.22; in experiment [2], -0.379 (inactive); in [3] it was 0.499 (inactive); in experiment [5], -0.17 (inactive); in experiment [6], 0.101 (inactive); in experiment [7], -0.529 (inactive). Moreover, the z-score in [8] is -0.94 (inactive); in [9], -0.216. Moreover, the results for the composite z-score in experiment [4] and in experiment [10] were 0.65 (inactive) and 0.308, respectively.

Consider `Cc1ccc(S(=O)(=O)N2[C@@H](c3ccccc3)C(C(=O)O)=CC[C@H]2c2ccc(C#N)cc2)cc1`, for which the z-score in [1] was -0.847; in experiment [2] it was -0.647 (inactive); in experiment [3] it was -1.35 (inactive); in experiment [5], 0.0794 (inactive); in experiment [6], 0.11 (inactive); in [7], -0.674 (inactive). In addition, the figures for the z-score in experiment [8] and in experiment [9] were -0.841 (inactive) and -1.28, respectively. Further, the composite z-score in experiment [4] was 0.0114 (inactive); in experiment [10], 0.15.
